Rows were chosen to be rich in hits. Some 2.2% of all compounds tested hit in one or more screens of this group.
aSyn yeast inh: inhibitors of alpha-synuclein toxicity in yeast; 370,000 compounds, 0.14% hits; AID 652106; Yeast expressing alpha-synuclein, growth rescue, BacTiter-Glo, 24 h; Potency, µM (top dose mostly 46.1 µM), for inactives: top-dose growth rescue (activation), actives largely listed as activators; also: % of control where 0% means no effect; nearly all actives have a fitted effect of over 65% in size
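Rescue of yeast growth: cells expressing toxic alpha-synuclein, induced in galactose at OD600 0.02, incubated with compound 24 h at 30 C. ATP luminescence quantified growth; inhibitors of toxicity appear as activators.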
TDP-43 yeast inh: TDP-43 toxicity inhibition in yeast; TDP-43 expressing yeast growth rescue, BacTiter-Glo, 24 h; Potency, µM (highest dose often 46.1 µM), inactives show top-dose growth rescue (activation), actives largely listed as activators; 410,000 compounds, 1.8% hits; also: % of control where 0% means no effect; nearly all actives have a fitted effect of over 50% in size
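In this qHTS, compounds that restore growth of yeast expressing TDP-43 appear as activators. Cells (OD600=0.02, galactose medium, raffinose-pregrown) are incubated with compound 24 hr at 30 deg C and growth is quantified by BacTiter-Glo.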
Mito fusion act: inhibitors of mitochondrial division or activators of mitochondrial fusion; S. cerevisiae fusion-defective mutant growth rescue, CellTiterGlo 48 h; Potency, µM (doses to about 46.1 µM), for inactives: at the highest dose growth rescue (activation), most hits filed as activators; 320,000 compounds, 0.23% hits; AID 485298; also: % of control where 0% means no effect; nearly all actives have a fitted effect of over 45% in size
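Growth-rescue viability read-out: after 48 h at the non-permissive 37C in glycerol/ethanol YPEG, yeast mitochondrial fusion mutants are measured by CellTiterGlo luminescence; compounds (23 nl pinned per well) restoring growth score as division inhibitors or fusion activators.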
Abeta rescue: A-beta toxicity reversal in yeast; 410,000 compounds, 0.063% hits; Potency, µM (highest dose often 46.1 µM), usual class: activators; yeast expressing A-beta42, growth rescue, OD600, 48 h; response scale: 0% DMSO, 100% iron-clioquinol control; also: nearly all actives have a fitted effect of over 55% in size
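Growth rescue measured by 600 nm absorbance after 48 h yeast culture at 30 C with compound. Values normalized between DMSO and an equimolar ferric chloride plus clioquinol control.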
FUS yeast rescue: suppressors of FUS proteinopathy in yeast. Potency, µM (doses to about 76.6 µM), usual class: activators. S. cerevisiae FUS-expressing, growth rescue, OD600, 24 h. 390,000 compounds, 0.24% hits;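 also: plate controls were DMSO vehicle for no effect and reference control for full effect; nearly all actives have a fitted effect of over 55% in size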
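Read-out: OD at 600 nm after 24hr at 30C, reporting rescue of FUS-induced yeast toxicity. Cells at OD 0.005 in galactose (2%) minimal medium; compounds tested in a dilution series; CP55940 titration from 92uM final as control.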
ERG-DNA inh: blocks human ERG Ets domain binding to DNA | P11308 | fluorescence polarization, His-ERG Ets domain / labelled DNA | Potency, µM (series often up to 76.9 µM), for the others: at the top dose FP activity, negative = inhibition, most hits filed as inhibitors | 370,000 compounds, 0.028% hits | AID 624246; active = well fitted inhibition curve with a large enough effect in the polarisation, with a control signal flat; inconclusive = small, poorly fitted or top-dose-only effect, or effect the other way, or a change in a side signal; inactive = no such curve, though single readings can be large or run the other way; the % refers to the polarisation;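 also: polarization taken with two DNA probes labelled with fluorescein and Texas red; % of control where 0% means no effect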
Target sequence (P11308 whole entry, looked up, the tested form may be a part): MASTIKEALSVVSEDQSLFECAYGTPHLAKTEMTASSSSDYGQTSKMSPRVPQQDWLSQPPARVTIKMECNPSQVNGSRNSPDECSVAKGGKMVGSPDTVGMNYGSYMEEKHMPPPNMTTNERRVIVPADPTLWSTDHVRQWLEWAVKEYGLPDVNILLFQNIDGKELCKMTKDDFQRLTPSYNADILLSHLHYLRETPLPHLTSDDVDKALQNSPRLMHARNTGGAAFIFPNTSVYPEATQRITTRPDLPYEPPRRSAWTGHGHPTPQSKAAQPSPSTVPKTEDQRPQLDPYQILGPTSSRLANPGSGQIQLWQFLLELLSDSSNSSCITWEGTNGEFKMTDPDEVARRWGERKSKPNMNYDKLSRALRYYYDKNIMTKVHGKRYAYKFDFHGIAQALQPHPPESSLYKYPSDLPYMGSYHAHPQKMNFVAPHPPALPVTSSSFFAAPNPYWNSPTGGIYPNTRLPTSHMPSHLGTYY
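His-tagged ERG Ets domain (1 uM in the protein solution; 300mM KCl, 50mM Tris-HCl, 1mM EDTA, 1mM DTT, pH 7.5) received compound, then a probe mix of 5 nM fluorescein-DNA and 100nM Texas-615-DNA. Fluorescence polarization was read for both dyes.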
An asterisk follows results filed as active; i = inactive; ? = inconclusive; / = no result given; ! = repeats disagree; [ ] = dose if it differs, or a comment. Unless noted, calls follow the shape of the dose curve; as a rule, active = well fitted curve in the direction sought with a large enough effect; inconclusive = small, poorly fitted or top-dose-only effect, or another doubt; inactive = no such curve, though single readings can be large; an effect the other way counts as inactive or inconclusive. Potency is read from the fitted curve at half-maximal effect.

SMILES | aSyn yeast inh | TDP-43 yeast inh | Mito fusion act | Abeta rescue | FUS yeast rescue | ERG-DNA inh
N#CC(C#N)=C1C=CC=CN1/C(=C\c1ccccc1)C(=O)c1cccs1 | ? | 4.47µM* | 15.4% | i | i | -1.3%
Cn1c(=O)c2c(nc(CN3CCN(Cc4ccccc4)CC3)n2Cc2cccc(Cl)c2)n(C)c1=O | 0.7% | 3.7% | -4.2% | i | i | -2.8%
Cc1ccccc1C(=O)Oc1ccc(Cl)cc1C(=S)N1CCOCC1 | -9.3% | 12.6µM* | -3.0% | i | i | -8.8%
COc1ccc(/C=C/c2nc(N)nc(-c3ccccc3O)n2)cc1OC | 13.2% | 15.8µM* | -0.6% | i | / | -10.3%
Cc1cc(OCCn2c(C3CC(=O)N(Cc4ccc(F)cc4)C3)nc3ccccc32)ccc1Cl (configuration not stated) | / | 3.6% | / | i | i | -0.7%
O=C(CCSCc1ccc(Cl)cc1)NCCc1ccccc1 | 9.8% | 18.4% | 13.9% | i | i | -1.7%
CCc1nccn1CC(=O)c1ccc(O)c(O)c1 | / | / | / | / | i | /
CN(C)c1cccc(CNC(=O)c2csc(COCCO)n2)c1 | -1.7% | 9.9% | / | i | i | /
Cc1cc(Br)cn2c(Cc3ccccc3C(F)(F)F)c(-c3cccc(Br)c3)nc12 | 0.5% | 2.9% | / | i | i | /
O=C(Nc1ccc(F)cc1F)Nc1ccc(F)cc1F | -1.5% | 0.7% | -2.7% | i | i | 10.5%
CC(=O)N1CCCN(C(=O)CN2C(=O)CC(C)(C)S(=O)(=O)c3ccccc32)CC1 | / | / | / | / | i | /
CCOC(=O)[C@@]12CCCC3=C1N(CCC3)C(=O)[C@H]2CC(=O)NCc1ccccc1 | / | / | / | / | i | /
O=C(CN1C(=O)CSc2ccc(S(=O)(=O)N3CCCC3)cc21)NCc1ccccc1Cl | / | 14.3% | / | i | i | -0.9%
Cc1ccc(S(=O)(=O)NCc2ccccc2C)cc1 | 0.0% | 8.3% | 3.4% | i | i | 11.4%
Clc1cccc(CON/C=N/c2ncnc3sccc23)c1 | -13.5% | 3.55µM* | -24.4% | i | i | 0.3%
CN(C1CCCCC1)S(=O)(=O)c1ccc(NC(=O)c2ccc(Br)o2)cc1 | 14.8% | 0.0% | 11.2µM* | i | i | 1.9%
N#CCC[C@H]1CC[C@]2(CCCN(c3ccccc3)C2)O1 | / | / | / | / | i | /
COC(=O)c1ccc(-c2ccc3c(c2)[C@]2(CCC[C@@H](OCc4ccccc4)[C@@H]2NC(=O)CCc2ccccc2)C(=O)N3Cc2ccccc2)cc1 | / | / | / | / | i | /
N/C(Cc1cccc2ccccc12)=N\OC(=O)c1ccccc1F | -25.6% | 22.4µM* | -2.3% | i | / | -7.2%
COc1ccc(-n2cc(-c3ccccc3)c3c(NC4CCCCC4)ncnc32)cc1 | / | -3.2% | / | i | i | 1.3%
CCOc1cc(Cn2c(-c3ccc(O)c(OCC)c3)nc3ccccc32)ccc1O | / | 9.6% | / | i | ? | 3.2%
CC1=NNC(=O)/C1=C\c1cn(-c2ccccc2)nc1-c1ccc(Cl)cc1 | -26.4% | 10µM* | -15.8% | i | / | 3.5%
O=C(NC(=S)Nc1ccccc1N1CCCC1)c1cccs1 | -0.2% | ? | 2.5% | 11.2µM* | i | -4.3%
O=C(COc1ccccc1)N(Cc1cccnc1)c1nc2c(F)cccc2s1 | / | 17.8µM* | / | i | i | -3.0%
Cn1c(Oc2ccccc2)c(C=O)c2ccccc21 | -2.4% | 10.4% | -3.7% | i | i | -4.5%
Cc1ccc(C2CCC3(CCC(=O)N3CCOC(=O)Nc3ccc(Br)cc3)CC2)cc1 (configuration not stated) | / | / | / | / | i | /

From PubChem
